High-throughput results from PubChem BioAssay.
Most compounds without a hit are left out; they make up all but 19% or so of the library.
TDP1 inh – inhibitors of human tyrosyl-DNA phosphodiesterase TDP1 | Q9NUW8 | 350,000 compounds, 0.28% hits | recombinant TDP1, AlphaScreen DNA substrate cleavage | AID 485290 | Potency, µM (top dose mostly 130 µM), for the others: at the top dose activity change, negative = inhibition, usual class: inhibitors; note: potency is the fitted concentration of half-maximal effect; nearly all actives have a fitted effect of over 40% in size
Target sequence (Q9NUW8 whole entry, looked up): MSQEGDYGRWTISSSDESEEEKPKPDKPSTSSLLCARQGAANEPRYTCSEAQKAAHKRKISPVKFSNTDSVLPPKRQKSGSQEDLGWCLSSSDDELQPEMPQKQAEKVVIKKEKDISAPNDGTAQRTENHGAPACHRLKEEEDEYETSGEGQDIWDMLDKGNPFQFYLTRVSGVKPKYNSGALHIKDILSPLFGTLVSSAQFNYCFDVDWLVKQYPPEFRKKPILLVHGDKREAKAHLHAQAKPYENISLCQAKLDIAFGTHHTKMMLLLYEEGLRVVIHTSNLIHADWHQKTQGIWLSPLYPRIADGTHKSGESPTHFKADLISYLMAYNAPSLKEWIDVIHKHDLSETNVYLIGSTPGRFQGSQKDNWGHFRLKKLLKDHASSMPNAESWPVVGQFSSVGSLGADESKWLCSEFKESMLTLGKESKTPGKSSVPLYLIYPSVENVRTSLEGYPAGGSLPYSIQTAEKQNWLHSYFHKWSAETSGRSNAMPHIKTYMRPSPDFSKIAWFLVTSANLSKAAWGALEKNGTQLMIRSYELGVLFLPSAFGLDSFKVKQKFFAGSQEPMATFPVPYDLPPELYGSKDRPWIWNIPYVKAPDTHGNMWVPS
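Steps: enzyme plus compound, 15 min RT; add biotin/phosphotyrosine-FITC oligonucleotide (15 nM final), react 5 min; add donor/acceptor beads (10 ug/ml final), 10 min; read AlphaScreen. Tdp1 at 1 nM final.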
IL1B secr inh – blocks inflammasome-driven IL-1 beta release. AID 743279. 360,000 compounds, 4.7% hits. activity change, % at 57.5 µM. THP-1 LPS/ATP IL-1B secretion, AlphaLISA, 16 h; active compounds read low; in the data active = activity change below about -50%; inconclusive = mostly about -30% to -49%
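THP-1 cells pretreated 1 hr with compounds (up to 57.5 uM final), then stimulated with LPS (250 ng/mL final) plus ATP (1.25 mM final); secreted IL-1B measured by AlphaLISA after 16 hr, decreased signal indicating inhibition.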
DT40 TDP1 no CPT – qHTS for Inhibitors of human tyrosyl-DNA phosphodiesterase 1 (TDP1): qHTS in cells in absence of CPT; DT40 Tdp1-/- hTDP1 cells, no CPT, ATP luminescence, 48 h; Potency, µM (titrated, usually from 46.2 µM), for the others: at the highest dose activity change, negative = growth inhibition, most hits filed as inhibitors; 420,000 compounds, 15% hits; AID 686978, 2013; note: potency is the fitted concentration of half-maximal effect; nearly all actives have a fitted effect of over 55% in size
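Cells were dispensed at 400 per well, compounds added by pin tool, plates incubated ≥48 hr at 37 °C, then CellTiter-Glo added for 30 min at room temperature before luminescence reading. Line: DT40 Tdp1-/- complemented with hTDP1; camptothecin omitted.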
ELG1 repair inh – inhibitors of ELG1-dependent DNA repair in HEK293T cells; HEK293T ELG1-luciferase reporter, luminescence, 16 h; DNA damage induced by 5-fluorouridine; Potency, µM (highest dose often 46.1 µM), for the others: at the highest dose activity change, negative = inhibition, most hits filed as inhibitors; 330,000 compounds, 2.3% hits; AID 504467; note: potency is the fitted concentration of half-maximal effect; nearly all actives have a fitted effect of over 55% in size
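Luminescence from the luciferase reporter, measured 30 min after ONE-Glo reagent at room temperature, was the read-out. Beforehand, 2,000 cells per well were exposed for 16 hr at 37 °C to 5-fluorouridine together with compound or vehicle.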
TDP1 cell CPT – DT40-hTDP1 cell growth loss with CPT; chicken DT40 Tdp1-/-;hTDP1 cells + 20 nM CPT, ATP luminescence, 48 h; Potency, µM (highest dose often 46.2 µM), inactives show top-dose activity change, negative = growth inhibition, most hits filed as inhibitors; 420,000 compounds, 12% hits; note: potency is the fitted concentration of half-maximal effect; nearly all actives have a fitted effect of over 55% in size
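Chicken DT40 Tdp1-/- cells stably complemented with human TDP1 were seeded at 400 cells/well in medium containing 20 nM camptothecin, exposed to pin-transferred compounds, and grown at 37 °C for at least 48 hr. Viability was read as ATP luminescence.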
Giardia killer – Giardia lamblia killing; Giardia lamblia trophozoite viability; AID 540267; 340,000 compounds, 0.15% hits; activity change, % at 7.66 µM, hits read low; in the data active = activity change below about -80%; inconclusive = between about -30% and that limit;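 note: parasites exposed to compound for two days anaerobically before the ATP read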
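Trophozoites 100 cells/well + cpd; 48 hrs, 37 deg C, anaerobic. ATPLite 1-Step added, 15-30 min RT, luminescence read (ATP-based viability).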
The depositor's hits bear a star; ? = inconclusive; · = no result given; [ ] = remark or other dose. Unless noted, calls come from the whole dose curve; as a rule, active = well fitted curve in the direction sought with a large enough effect; inconclusive = small, poorly fitted or top-dose-only effect, or another doubt; inactive = no such curve, though single readings can be large; an effect the other way counts as inactive or inconclusive. % is set by controls: 0 for no effect and ±100 for the full control effect.

SMILES | TDP1 inh | IL1B secr inh | DT40 TDP1 no CPT | ELG1 repair inh | TDP1 cell CPT | Giardia killer
CCOC(=O)N1C2=NC(C(=O)OC)=C(C(=O)OC)[C@@H]3N(C)c4ccccc4[C@]23C[C@H]1C(=O)OC | -1%[12.3 µM] | 0 | 18µM* | 15% | 16µM* | -22
CCc1nc(SCC(=O)N2CCC(Cc3ccccc3)CC2)c2c(=O)n(C)c(=O)n(C)c2n1 | 5% | · | · | 16% | · | ·
Cc1ccc(C(=O)Nc2cccc(C(=O)OCc3cc(=O)n4c5c(sc4n3)CCCC5)c2)cc1 | -1% | · | 18µM* | · | ? | ·
Cc1ccc(NC2C(=O)NC(=O)NC2=O)cc1 | · | 13 | -7% | · | -2% | 35
COc1ccccc1CCNC(=O)C(=O)NCC1OCCN1S(=O)(=O)c1ccc([N+](=O)[O-])cc1 (stereo not given) | 4% | -11 | ? | 0% | ? | -3
O=S(=O)(c1ccc(Cl)cc1)c1cc(O)ccc1O | 5% | 3 | -30% | ? | -2% | 2
Cc1ccc(CCNC(=O)c2cc3ccccn3n2)cc1 | 3% | · | -27% | · | -29% | ·
COc1cccc(-c2cc(NC=O)c3ncc(-c4ccc(C(C)=O)cc4)n3c2)c1 | · | 0 | 2.3µM* | · | 3.7µM* | ·
S=C(NCc1ccco1)N1CCN(c2nc(-c3ccc(Cl)cc3)cs2)CC1 | 6% | -61* | ? | ? | ? | 11
O=Cc1ccc(O)c2ncccc12 | 7% | -98* | 0.58µM* | 2.3µM* | 0.65µM* | 29
O=C(CCC(=O)Nc1cccnc1)Nc1cccnc1 | · | -1 | -1% | · | 7% | -12
CCOC(=O)C1CCN(S(=O)(=O)c2c(Cl)ccc3nonc23)CC1 | 8% | · | · | ? | · | ·
Cc1cc(OCc2ccc(C(=O)n3cccn3)o2)ccc1Cl | 6% | 0 | ? | ? | ? | -13
O=c1cc(CN2CCCCC2)c2ccccc2o1 | · | 24 | -4% | · | -6% | ·
O=C(NC1CCCCC1)C(c1cccs1)N(C(=O)Cc1c[nH]c2ccccc12)c1ccc(F)cc1 (stereo not given) | 9% | 10 | 14% | -16% | ? | 15
Cc1ccccc1N1C(N)=NC(N)=NC1(C)C | 5% | -17 | ? | 9% | -2% | -22
COCc1cc(C)n(CC(=O)Nc2ccc(NC(C)=O)cc2)c(=O)c1C#N | 1% | · | 13% | · | 4% | ·
Cc1cc(C)c2c(N)c(C(=O)c3ccc(Cl)cc3Cl)sc2n1 | 8% | -2 | 18µM* | 10µM* | ? | -23
C=C1NN(Cc2ccc(OC)cc2)C(=O)N1c1ccccc1 | · | · | -27% | · | -4% | ·
O=C(NC1CCCCC1)c1cc(-c2cccs2)on1 | 2% | -9 | -3% | ? | 37% | -3
Cc1ccc(Sc2cnc(N)nc2C)cc1 | 2% | -11 | 16µM* | -6% | ? | -19
Cc1cccc(CNc2ncnc3ccc(-c4ccoc4)cc23)c1 | 4% | · | 13µM* | ? | 21µM* | -19
CCCNC(=O)C1CCC(Cn2c(=O)c3sccc3n(CC(=O)N3CCC(C)CC3)c2=O)CC1 (stereo not given) | 1% | · | -22% | · | -9% | ·
CC(C)(C)C1CCC(=NNc2ccc(S(N)(=O)=O)cc2[N+](=O)[O-])CC1 (stereo not given) | 8% | -87* | 21µM* | 9% | 16µM* | 5
